Activity calls are given as the source filed them. Unless noted, no rule for the calls is given here.
What was measured:
[1] = tested on: XIP peptide (Xip251-270) binding; assay: small-molecule binders of XIP peptide, primary screen, biochemical, small-molecule microarray, fluorescence 635/667 nm, 0.1 µg/mL protein (AID 1182); settings: fluorescent protein binding, 635 nm, higher = more signal, called active from +8 up or from −8 down
XIP peptide (Xip251-270) = assay: small-molecule binders of XIP peptide, primary screen, biochemical, small-molecule microarray, fluorescence 635/667 nm, 0.5 µg/mL protein (AID 1183); settings: small-molecule microarray binding, fluorescence 635 nm; higher = more signal
[2] = Plasmodium falciparum growth inhibition, primary screen, strain 3D7, DAPI fluorescence, 100 nL (AID 1184);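 also: parasites grown inside human red blood cells in medium with human serum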; settings: P. falciparum 3D7 growth, 3 d, higher = more signal
[3] = molecular target: Homeobox protein Hox-A13 (Mus musculus) (UniProt Q62424); assay: inhibitors of HoxA13-DNA binding, primary screen, biochemical, fluorescence polarization, labeled oligonucleotide (AID 1185); settings: 15 min, higher = more signal, called active from +8 up or from −8 down
[4] = inhibitors of hydroxyurea-induced Chk1 phosphorylation, primary screen, imaging, HeLa, phospho-Chk1 antibody, percent positive cells (AID 1186); settings: hydroxyurea-induced phospho-Chk1 immunofluorescence imaging, higher = more signal
[5] = inhibitors of hydroxyurea-induced Chk1 phosphorylation, primary screen, imaging, HeLa, phospho-Chk1 nuclear intensity (AID 1187); settings: hydroxyurea-induced phospho-Chk1 immunofluorescence imaging, higher = more signal

Homeobox protein Hox-A13 (Mus musculus), sequence (Q62424 whole entry, looked up): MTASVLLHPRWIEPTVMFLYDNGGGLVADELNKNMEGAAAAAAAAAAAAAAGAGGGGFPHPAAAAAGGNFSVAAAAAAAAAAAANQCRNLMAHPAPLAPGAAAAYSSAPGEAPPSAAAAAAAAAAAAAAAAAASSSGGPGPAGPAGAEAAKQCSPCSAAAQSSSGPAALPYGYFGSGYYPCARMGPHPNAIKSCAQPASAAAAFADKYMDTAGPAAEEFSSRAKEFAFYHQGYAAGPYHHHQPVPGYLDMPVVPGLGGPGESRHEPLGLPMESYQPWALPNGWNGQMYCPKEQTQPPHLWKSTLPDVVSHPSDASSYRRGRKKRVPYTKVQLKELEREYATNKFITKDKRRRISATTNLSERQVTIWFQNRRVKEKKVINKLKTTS

Compound	composite z-score [1]	composite z-score (XIP peptide (Xip251-270))	z-score [2]	z-score [3]	z-score [4]	z-score [5]
CO[C@@H]1COC(=O)CC=C[C@@H](C)COC(=O)[C@H](COCc2ccccc2)NC(=O)CC=C[C@H]1C	0.0912 (inactive)	-0.453	-1.02	-0.119 (inactive)		
O=C1[C@H]2[C@H]3[C@H](O)[C@H](O)CC(=NOC[C@@H](O)COCc4ccco4)[C@H]3CC[C@H]2C(=O)N1Cc1ccc2c(c1)OCO2	0.525 (inactive)	0.127	0.436	-0.743 (inactive)		
CCCNC(=O)OC[C@H]1O[C@H](CCON=C2[C@H]3CCn4c(=O)n(-c5ccccc5)c(=O)n4[C@H]3[C@H](O)[C@@H]3O[C@H]23)C=C[C@@H]1Oc1ccc(OC)cc1	0.118 (inactive)	0.592	-1.01	-6.53 (inactive)		
C[C@H]1Cc2c(-c3ccccc3)nc3c(c2CO1)CN(CCOc1ccccc1)CC3	0.15 (inactive)	0.771	1.18	-5.41 (inactive)		
C=COC[C@H]1CN2[C@@H](CC[C@@H](C)[C@@H]2c2ccc(Br)cc2)C(=O)O1	0.299 (inactive)	0.719	0.0315	-2.37 (inactive)		
CCN1C(=O)[C@H]2[C@H]3[C@H](O)[C@H](O)CC(=NOCc4ccccc4)[C@H]3CC[C@H]2C1=O	-0.0513 (inactive)	0.172	0.783	-1.15 (inactive)		
CCN1C(=O)[C@H]2[C@H]3[C@H](O)[C@H](O)CC(=NOCc4ccccc4)[C@@H]3CC[C@H]2C1=O	-0.161 (inactive)	0.465	-0.165	0.697 (inactive)		
O=C1C[C@@H](O)[C@@H](O)[C@@H]2[C@@H]3C(=O)N(c4ccc(F)cc4F)C(=O)[C@@H]3CC[C@@H]12	0.0164 (inactive)	-0.0741	0.452	-0.595 (inactive)		
CC(CCC(=O)OC[C@H]1O[C@H](C#Cc2ccccc2)C=C[C@@H]1Oc1ccc(C)cc1)=NO[C@@H](C)c1cn([C@H](CO)Cc2ccccc2)nn1	0.692 (inactive)	0.54	-1.02	-2.38 (inactive)		
COC(=O)CC=C[C@@H](C)[C@@H](C=NO[C@H](C)c1cn([C@@H]2COC[C@H]2O)nn1)OC	-0.107 (inactive)	0.446	0.354	0.0624 (inactive)		
CCN1C(=O)[C@H]2[C@H]3[C@H](O)C=CC(=O)[C@@H]3CC[C@H]2C1=O	-0.638 (inactive)	-0.0737	1.02	0.116 (inactive)		
COc1ccc([Si](C)(C)[C@@H]2[C@@H](CCO)O[C@]3(C(=O)N(Cc4ccc(NC(C)=O)cc4)c4ccccc43)[C@H]2C)cc1	0.935 (inactive)	0.811	-2.92	-5.34 (inactive)	-0.861 (inactive)	-0.16 (inactive)
CCc1cccc(NC(=O)O[C@H]2[C@H](OC(=O)Nc3ccc4c(c3)OCO4)[C@@H](OC(=O)Nc3ccc4c(c3)OCO4)[C@@H](OC)O[C@@H]2CO)c1	0.0979 (inactive)	-0.0177	-2.23	-6.22 (inactive)	-0.313 (inactive)	0.165 (inactive)
CN1C(=O)[C@@]2(CCC(=O)OC(C)(C)C)N=C(c3ccc(OCCCO)cc3)O[C@H]2c2ccccc21	0.0792 (inactive)	0.576	-2.1	-4.88 (inactive)	-0.414 (inactive)	-0.261 (inactive)
COc1ccccc1CN1C(=O)c2ccccc2[C@@H](C(=O)NCC(F)(F)F)[C@@H]1c1ccc(CO)cc1	-0.51 (inactive)	0.561	-1.19	-2.99 (inactive)	-0.188 (inactive)	0.158 (inactive)
CCCC=C(CCC)[C@@H](NC(=O)c1ccc(-c2ccccc2)cc1)c1ccc(C(=O)OC)cc1	-0.144 (inactive)	0.0922	0.208	-0.539 (inactive)	0.125 (inactive)	-0.115 (inactive)
CCCCCN1CC=CC23O[C@@H]4C=CCOC(=O)[C@@H]4[C@H]2C(=O)N(CCCCCCO)[C@@H]3C1=O (stereo not given in full)	0.282 (inactive)	-0.325	-0.658	-4.08 (inactive)	-0.0533 (inactive)	0.0434 (inactive)
CC(C)OC(=O)C=C1C[C@@H](c2ccc(C#N)cc2)O[C@@H](c2ccc(C#N)cc2)O1	1.1 (inactive)	0.865	-0.868	-5.34 (inactive)	0.296 (inactive)	0.219 (inactive)
CN(C)C(=O)[C@@]1(Cc2ccccc2)N=C(c2ccc(OCCCO)cc2)O[C@H]1c1ccccc1CN=[N+]=[N-]	2.74 (inactive)	0.746	-2.11	-1.69 (inactive)	0.264 (inactive)	0.492 (inactive)

Compound	composite z-score [1]	composite z-score (XIP peptide (Xip251-270))	z-score [2]	z-score [3]	z-score [4]	z-score [5]
COC(=O)[C@@H]1N=C(c2ccc(OCCCO)cc2)O[C@@H]1c1ccccc1N=[N+]=[N-]	0.82 (inactive)	0.806	-1.43	-3.65 (inactive)	-0.292 (inactive)	-0.269 (inactive)
COCCOC(=O)N1C(=O)[C@@]2(c3cc(C#CC4(O)CCCCCC4)ccc31)[C@H](c1ccc(OCCO)cc1)N1[C@H](c3ccccc3)[C@H](c3ccccc3)OC(=O)[C@H]1[C@@H]2C(=O)NC[C@H](O)c1ccccc1	0.437 (inactive)	0.723	-2.27	2.7 (inactive)	0.0412 (inactive)	0.0764 (inactive)
C#C[C@@H](CC)O[Si](C#Cc1ccc(Oc2ccccc2)cc1)(C(C)C)C(C)C	0.0878 (inactive)	-0.102	-0.968	-0.279 (inactive)	0.169 (inactive)	-0.0725 (inactive)
CCCNC(=O)[C@@H]1c2ccccc2C(=O)N(Cc2ccccc2Cl)[C@H]1c1ccc(CO)cc1	-0.101 (inactive)	0.799	-0.994	-2.59 (inactive)	-0.258 (inactive)	-0.142 (inactive)
CC1CC/C=C\[C@H]2OC34C=CCN(Cn5nnc6ccccc65)C(=O)[C@H]3N(CCO)C(=O)[C@@H]4C2C(=O)O1 (stereo not given in full)	0.711 (inactive)	0.855	-0.611	-5.38 (inactive)	-0.384 (inactive)	-0.173 (inactive)
COCC1=C2[C@@H](CCc3ccccc3)OB(O)C[C@@H]2n2c(=O)n(-c3ccccc3)c(=O)n2C1	-0.0712 (inactive)	0.835	1.25	-4.79 (inactive)	0.0264 (inactive)	-0.295 (inactive)
CCCCCN1CC=CC23O[C@@H]4C=CCOC(=O)[C@@H]4[C@H]2C(=O)N(C(CO)C(C)C)[C@@H]3C1=O (stereo not given in full)	0.824 (inactive)	0.907	-0.303	-4.81 (inactive)	-0.0211 (inactive)	0.0917 (inactive)
CC(C)C[C@@H]1NC(=O)[C@H]2C[C@@H](C(=O)O)[C@@H](c3ccc(O)cc3)N2C1=O	0.0473 (inactive)	0.86	-0.251	-2.19 (inactive)	-0.523 (inactive)	-0.332 (inactive)
CN(C)CCCNC(=O)[C@@H]1c2ccccc2C(=O)N(Cc2ccccc2)[C@H]1c1ccc(CO)cc1	0.0257 (inactive)	-0.32	0.0535	0.86 (inactive)	0.242 (inactive)	0.372 (inactive)
COc1ccccc1CN1C(=O)c2ccccc2[C@@]2(Cc3ccccc3N(C(C)C)C2=O)[C@@H]1c1ccc(CO)cc1	0.496 (inactive)	0.854	0.559	-0.215 (inactive)	-0.014 (inactive)	0.36 (inactive)
Cc1ccc(S[C@]2(C(=O)O)CC(=O)N(Cc3ccccc3)[C@@H]2c2ccc(CO)cc2I)cc1	0.233 (inactive)	0.564	-0.58	-2.92 (inactive)	-0.123 (inactive)	-0.134 (inactive)
O=C1O[C@@H](c2ccccc2)[C@@H](c2ccccc2)N2[C@@H](c3ccc(OCCO)cc3)[C@]3(C(=O)Nc4ccc(C#CCCO)cc43)[C@@H](C(=O)N3CCCCCCC3)[C@H]12	2.93 (inactive)	0.883	-2.22	-12.2 (active)	-0.148 (inactive)	0.224 (inactive)
COCCCNC(=O)[C@@]1(Sc2ccc(C)cc2)CC(=O)N(Cc2ccccc2)[C@@H]1c1ccc(CO)cc1I	-0.453 (inactive)	0.423	-0.0893	-2.08 (inactive)	0.442 (inactive)	1.03 (inactive)
O=C1O[C@@H](c2ccccc2)[C@@H](c2ccccc2)N2[C@@H](c3ccccc3OCCO)[C@]3(C(=O)Nc4ccc(C#CCCO)cc43)[C@@H](C(=O)O)[C@H]12	0.106 (inactive)	0.842	-1.69	-5.33 (inactive)	0.722 (inactive)	0.803 (inactive)
CN1C(=O)C2C=CC(C(O)c3ccc(Br)cc3)N(N(c3ccccc3)c3ccccc3)C2C1=O (stereo not given)	0.654 (inactive)	0.266	-0.233	-0.704 (inactive)	0.63 (inactive)	0.0215 (inactive)
COCCOC(=O)N1C(=O)[C@@]2(c3cc(C#Cc4ccc(OC)cc4)ccc31)[C@H](c1ccc(O)cc1)N1[C@H](c3ccccc3)[C@H](c3ccccc3)OC(=O)[C@H]1[C@@H]2C(N)=O	-0.0296 (inactive)	0.754	-0.687	-1.15 (inactive)	-0.425 (inactive)	-0.461 (inactive)
O=C1C2C=CC(C(O)c3ccc([N+](=O)[O-])cc3)N(Nc3ccc([N+](=O)[O-])cc3)C2C(=O)N1c1ccccc1 (stereo not given)	1.39 (inactive)	0.813	-0.498	-4.02 (inactive)	0.822 (inactive)	-0.512 (inactive)
COc1ccc(CCNC(=O)[C@@H]2c3ccccc3C(=O)N(c3ccc(C)cn3)[C@H]2c2ccc(CO)cc2)cc1	-1.02 (inactive)	0.843	-0.183	-1.78 (inactive)	0.274 (inactive)	0.259 (inactive)
